From ChEMBL document CHEMBL3988442, “University of Dundee, Small-Polar-MMV Screening Library” (2021)

How the values were obtained:
[1] = target: T1, Aspartate--tRNA(Asp/Asn) ligase (Mycobacterium tuberculosis (strain ATCC 25618 / H37Rv)) (UniProt P9WFW3); test: Assay for Asp RNA synthetase-1 from Mycobacterium tuberculosis; assay type: functional; set-up: scale not given: direction of the effect not stated beside the values; conditions: 30 µM; note: in the data most compounds retested in dose-response had high values
T1 sequence (whole entry): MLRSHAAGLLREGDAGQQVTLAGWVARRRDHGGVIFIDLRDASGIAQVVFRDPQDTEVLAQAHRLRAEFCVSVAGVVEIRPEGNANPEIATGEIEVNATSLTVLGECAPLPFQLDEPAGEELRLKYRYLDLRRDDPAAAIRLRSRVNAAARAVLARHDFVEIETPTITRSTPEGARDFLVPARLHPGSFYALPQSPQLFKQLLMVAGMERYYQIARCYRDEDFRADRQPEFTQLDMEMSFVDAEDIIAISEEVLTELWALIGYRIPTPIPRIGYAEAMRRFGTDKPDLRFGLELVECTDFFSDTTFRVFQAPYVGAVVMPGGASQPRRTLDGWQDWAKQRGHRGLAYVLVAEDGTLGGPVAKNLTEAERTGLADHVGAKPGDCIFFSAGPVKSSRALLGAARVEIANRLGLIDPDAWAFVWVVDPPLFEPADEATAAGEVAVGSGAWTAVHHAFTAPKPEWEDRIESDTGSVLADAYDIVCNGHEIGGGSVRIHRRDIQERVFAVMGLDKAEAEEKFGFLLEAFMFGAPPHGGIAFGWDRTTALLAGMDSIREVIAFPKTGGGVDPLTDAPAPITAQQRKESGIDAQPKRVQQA

[2] = target: Shiga toxin 2 (Escherichia coli O157:H7) (UniProt P09385+P09386); test: E. coli 0.157:H7 Shiga Toxin SOP - stx2 screening assay; assay type: functional; set-up: scale not given: direction of the effect not stated beside the values; conditions: 30 µM

Work on CCCNC(=O)N1CCC(Oc2cc(C)ccc2F)(C(=O)O)CC1 yielded a Percent Effect [1] of -3.4% and a Percent Effect [2] of 8.44%.
Molecule Cc1ccsc1C(=O)N1CC(C(=O)N2CCOCC2)C2(CCOCC2)C1 (stereo not given) has a Percent Effect [1] of 7.88% and a Percent Effect [2] of -8.92%.
With Cc1nn(C)cc1CN1CCC(C2Nc3ccccc3S(=O)(=O)N2)CC1 (stereo not given) the Percent Effect [1] was -0.223% and the Percent Effect [2] was 14.6%.
Cc1ccc(N2CCCC(NCc3nc(C)c(C)o3)C2)nn1 (stereo not given) was tested, and the Percent Effect [1] was -0.975% and the Percent Effect [2] was -14.9%.
In the case of CCO[C@@H]1CO[C@@]2(CCCN(S(=O)(=O)c3cccnc3)C2)C1, the Percent Effect [1] is reported as 9.04% and the Percent Effect [2] is reported as -20%.
Work on CCc1n[nH]c(C2CN(C(=O)c3nc(C)n4ccccc34)CCO2)n1 (stereo not given) yielded a Percent Effect [1] of 2.55% and a Percent Effect [2] of -2.71%.
Cc1noc(C)c1CN1CCN(CC2CC2)c2ncccc2C1 showed a Percent Effect [1] of 2.1% and a Percent Effect [2] of 0.649%.
In the case of N#CCCN(C(=O)CN1CCCC1Cc1ccccc1)c1ccccc1 (stereo not given), the Percent Effect [1] is reported as 2.91% and the Percent Effect [2] is reported as 27.4%.
Work on CN(Cc1nc(N)c2ccccc2n1)C1CCCN(c2cccnn2)C1 (stereo not given) yielded a Percent Effect [1] of -4.22% and a Percent Effect [2] of -28.7%.
Work on CCc1ncnc2c1CCN(C(=O)N1CCCC1)CC2 yielded a Percent Effect [1] of 1.98% and a Percent Effect [2] of -14%.
In the case of Cc1ccccc1CSCCn1nc2ccccn2c1=O, the Percent Effect [1] is reported as -1.33% and the Percent Effect [2] is reported as 26.4%.
CNC(=O)NC(=O)Cn1cc(-c2ccccc2)cn1 gave a Percent Effect [1] of -2.46% and a Percent Effect [2] of 5.7%.
For O=C(c1ccnnc1)N1CCC2(CC1)CC(N1CCOCC1)C2, the Percent Effect [1] was 2.89% and the Percent Effect [2] was -0.921%.
CC(C)c1nc2c(n1C)CCN(Cc1nc(-c3ccsc3)no1)C2 showed a Percent Effect [1] of -3.99% and a Percent Effect [2] of -3.44%.
Cc1noc(C)c1CN1CCN(Cc2nccn2C)C(C)C1 (stereo not given) showed a Percent Effect [1] of -3.74% and a Percent Effect [2] of 1.27%.
In the case of Cc1ccc(S(=O)(=O)N2CCC3(CC(C(=O)NCC4CC4)=NO3)C2)cc1 (stereo not given), the Percent Effect [1] is reported as 10.8% and the Percent Effect [2] is reported as 14.7%.
With COCCN1CCC2(CC1)CC(COC)N(c1ncccn1)C2 (stereo not given) the Percent Effect [1] was 0.446% and the Percent Effect [2] was -9.07%.
Cc1ccccc1-c1cncc(C2CCN(C(=O)CN(C)C)CC2)n1 gave a Percent Effect [1] of 6.8% and a Percent Effect [2] of -18.5%.
CNC(=O)C1(c2cnccn2)CCCN1C(=O)c1ccccc1OC (stereo not given) showed a Percent Effect [1] of -4.66% and a Percent Effect [2] of -21.4%.
CC(C)N(CC(N)=O)Cc1csc(COc2ccc(F)cc2)n1 showed a Percent Effect [1] of -2.28% and a Percent Effect [2] of 1.96%.
CCC1=N[C@@]2(CC[C@@H]3CN(C(=O)NC(C)C)C[C@@H]32)C(=O)N1C was tested, and the Percent Effect [1] was -7.39% and the Percent Effect [2] was 3.05%.
For O=C(Nc1cccc(CNCc2csc(Br)c2)c1)C1CC1, the Percent Effect [1] was -0.759% and the Percent Effect [2] was -73.7%.
With COc1ccc(CN2C[C@H]3CN(c4ccsc4)C(=O)[C@H]3C2)cc1 the Percent Effect [1] was 4.05% and the Percent Effect [2] was -26.4%.
Molecule CC1CCN(CCNC(=O)c2ccccc2N2CCOCC2)CC1 has a Percent Effect [1] of 2.6% and a Percent Effect [2] of -16.9%.
CC(CNC(=O)N1CCN(CC(F)F)CC1)Cc1cccs1 (stereo not given) was tested, and the Percent Effect [1] was -1.76% and the Percent Effect [2] was 0.53%.
With COc1ccc(OCCCN2CCOC(Cn3cccn3)C2)cc1 (stereo not given) the Percent Effect [1] was -0.393% and the Percent Effect [2] was 5.03%.
Cc1cc(C2CCCN(C(=O)c3c(C)nn4cccnc34)C2)n[nH]1 (stereo not given) showed a Percent Effect [1] of -6.19% and a Percent Effect [2] of 7.06%.
CN(C)c1cncc(C2CCN(CCO)CC2)n1 gave a Percent Effect [1] of -2.69% and a Percent Effect [2] of -4.99%.
COCCNC(=O)Nc1ccc(F)c(C(N)=O)c1 was tested, and the Percent Effect [1] was 3.91% and the Percent Effect [2] was -19.7%.
Cc1cc(C)n(CC2CCCN2CCCS(=O)(=O)N(C)C)n1 (stereo not given) gave a Percent Effect [1] of 2.38% and a Percent Effect [2] of 0.632%.
For Cc1cnccc1N1CCCN(C(=O)CCCc2cn[nH]c2)CC1, the Percent Effect [1] was -0.632% and the Percent Effect [2] was -13.3%.
CN(Cc1ccc(C#N)cc1)Cc1noc(C(C)(C)C)n1 was tested, and the Percent Effect [1] was -2.67% and the Percent Effect [2] was -19%.
For CN(C)C(=O)CC1CC2(CCN(CC3CC3)CC2)c2cc(F)ccc21 (stereo not given), the Percent Effect [1] was 2.15% and the Percent Effect [2] was -3.11%.
Molecule CC(=O)N(Cc1ncc(C(C)C)o1)C1CCN(Cc2ncc[nH]2)C1 (stereo not given) has a Percent Effect [1] of 5.3% and a Percent Effect [2] of 10.9%.
With Cc1cnn(CC2CN(CC(=O)Nc3nnc(C)s3)CCO2)c1 (stereo not given) the Percent Effect [1] was -4.68% and the Percent Effect [2] was 7.65%.
With CNc1nc2c(s1)C(c1cccc(F)c1F)CC(=O)N2 (stereo not given) the Percent Effect [1] was 34.5% and the Percent Effect [2] was 3.28%.
Cc1cccc2c1cnn2CCCNC(=O)C(C)C gave a Percent Effect [1] of 11.8% and a Percent Effect [2] of -9.88%.
Work on CCCn1ncc(CN2C[C@@H]3CCCN3C[C@@H]2CCSC)c1C yielded a Percent Effect [1] of -1.92% and a Percent Effect [2] of -13.3%.
For CC(C)CN1Cc2c(C(=O)N(C)C)ncn2-c2ccccc2S1(=O)=O, the Percent Effect [1] was -2.86% and the Percent Effect [2] was 4.89%.
In the case of Cc1cc(OCC(=O)N2CCCC(c3noc(C)n3)C2)no1 (stereo not given), the Percent Effect [1] is reported as -1.75% and the Percent Effect [2] is reported as -41.1%.
COc1ccc(CN2CCC3(CC2)CCN(CC(C)C)C3=O)cc1 was tested, and the Percent Effect [1] was -3.87% and the Percent Effect [2] was 3.87%.
O=C(Nc1cnn(CCN2CCOCC2)c1)c1cc(F)ccc1F gave a Percent Effect [1] of 0.211% and a Percent Effect [2] of 21.3%.
CC(NC(=O)CSCC#N)c1ccccc1 (stereo not given) gave a Percent Effect [1] of 2.98% and a Percent Effect [2] of 13.3%.
Work on CN(C)C(=O)N1CCN(Cc2noc(Cc3ccccc3)n2)CC1 yielded a Percent Effect [1] of 0.542% and a Percent Effect [2] of 8.78%.
COCC(=O)N1CCC2(CC1)CCN(Cc1ccccn1)C2=O was tested, and the Percent Effect [1] was 3.22% and the Percent Effect [2] was 7.27%.
Molecule c1cncc(CN2CCc3ncnc(C4CCOC4)c3CC2)c1 (stereo not given) has a Percent Effect [1] of 3.1% and a Percent Effect [2] of -17.7%.
In the case of CCNC(=O)[C@@H]1C[C@H](NC(=O)c2ccccc2C#N)CN1CCCSC, the Percent Effect [1] is reported as -0.866% and the Percent Effect [2] is reported as 0.196%.
With Cc1noc(C2CCCN(C(=O)c3ccc(Br)cc3F)C2)n1 (stereo not given) the Percent Effect [1] was -4.41% and the Percent Effect [2] was 20.7%.
In the case of O=C(c1ccco1)N1C[C@H]2CCCN(CC3CCOCC3)[C@H]2C1, the Percent Effect [1] is reported as 11.5% and the Percent Effect [2] is reported as 2.22%.
Molecule O=C1CC(c2ccsc2)c2c(n(C3CCOCC3)[nH]c2=O)N1 (stereo not given) has a Percent Effect [1] of -2.53% and a Percent Effect [2] of -30.3%.
